Results reported in publication PMC4336329 (PLoS ONE, 2015).
In all, about 310,000 compounds went through this assay and about 14,000 (4.5%) showed an effect of 50% or more. Effects have a minus sign here. The sample holds strong results, similar compounds and a random draw of the others, so the mix is not that of the screen.

The molecules below were run against human ether-à-go-go-related gene (hERG) potassium channel (human, UniProt Q12809) (assay: primary screen, population patch clamp on CHO cells stably expressing hERG; higher = less effect of the substance).
Chain of human ether-à-go-go-related gene (hERG) potassium channel (Q12809 whole entry, looked up): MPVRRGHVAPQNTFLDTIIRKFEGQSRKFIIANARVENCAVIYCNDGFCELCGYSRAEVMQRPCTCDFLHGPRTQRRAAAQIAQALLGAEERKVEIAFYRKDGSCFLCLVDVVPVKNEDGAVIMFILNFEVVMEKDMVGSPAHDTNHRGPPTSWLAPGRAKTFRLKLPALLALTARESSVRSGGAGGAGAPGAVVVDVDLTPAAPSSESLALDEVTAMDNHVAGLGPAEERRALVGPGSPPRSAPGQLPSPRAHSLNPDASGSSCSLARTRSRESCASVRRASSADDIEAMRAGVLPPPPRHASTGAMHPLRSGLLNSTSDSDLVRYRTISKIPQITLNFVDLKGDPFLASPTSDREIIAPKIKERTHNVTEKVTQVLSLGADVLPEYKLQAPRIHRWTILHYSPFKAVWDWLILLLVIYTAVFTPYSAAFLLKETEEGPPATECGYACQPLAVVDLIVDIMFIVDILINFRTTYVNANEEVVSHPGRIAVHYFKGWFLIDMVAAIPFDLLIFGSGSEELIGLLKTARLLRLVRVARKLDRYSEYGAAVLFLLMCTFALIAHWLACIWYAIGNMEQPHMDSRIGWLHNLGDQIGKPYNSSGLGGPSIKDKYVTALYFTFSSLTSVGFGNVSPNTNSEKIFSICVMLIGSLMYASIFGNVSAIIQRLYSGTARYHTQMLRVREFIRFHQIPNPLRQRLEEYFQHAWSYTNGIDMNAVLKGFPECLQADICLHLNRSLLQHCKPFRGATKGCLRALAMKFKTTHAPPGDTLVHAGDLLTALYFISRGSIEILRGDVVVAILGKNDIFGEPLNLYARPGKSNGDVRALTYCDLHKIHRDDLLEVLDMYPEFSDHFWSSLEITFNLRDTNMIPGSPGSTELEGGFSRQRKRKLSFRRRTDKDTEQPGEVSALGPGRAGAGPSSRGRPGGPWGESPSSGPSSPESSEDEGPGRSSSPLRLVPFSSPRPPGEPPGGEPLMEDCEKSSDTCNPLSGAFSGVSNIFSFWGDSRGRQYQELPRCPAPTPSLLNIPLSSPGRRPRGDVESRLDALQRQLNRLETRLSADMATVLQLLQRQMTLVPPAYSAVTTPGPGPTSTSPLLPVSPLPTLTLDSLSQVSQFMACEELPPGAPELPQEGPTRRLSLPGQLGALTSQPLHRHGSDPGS
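Also: peak tail current of the secondary pulse compared with the same well before compound.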

SMILES | hERG current change (%, negative = inhibition) at 10uM [%]
O=C(NC1CC2CCCC(C1)N2C(=O)NCc1ccccc1)C1CC1 (centres unmarked) | 4.22
Cc1cnc(C(=O)N2CCCC(C(=O)c3ccc(C(F)(F)F)cc3)C2)cn1 (centres unmarked) | -17.7
Cc1ccc(S(=O)(=O)N2CCC(C(=O)NCc3ccccc3CN3CCCC3)CC2)cc1C | -68.7
Cc1ccc(C)c(N=Cc2c(O)c3ccccc3oc2=O)c1 | 16.3
CCS(=O)(=O)N1CCN(S(=O)(=O)c2ccc3c(c2)OCCO3)CC1 | 17.5
O=c1cc(CSc2nnc(Nc3ccccc3)s2)nc2sccn12 | -27.6
COC(=O)c1ccc(CN2C(=O)c3ccccc3C2=O)cc1 | 8.01
O=C(COC(=O)c1cc([N+](=O)[O-])ccc1N1CCOCC1)NCc1ccc(F)cc1 | -53.7
COCCCN1CN=C(NS(=O)(=O)c2ccc(C)cc2)NC1 | 13.3
CCn1cc(C(=O)NCCCOC)c(=O)c2cc(S(=O)(=O)N3CCC(C)CC3)ccc21 | -10.3
CCN(CC(=O)NCc1ccc(F)cc1)C(=O)c1ccc(C)o1 | 6.13
N#Cc1ccccc1OCC(=O)N(Cc1nnc(-c2ccccc2Cl)o1)C1CC1 | -48.7
Cc1nc(-c2cccc(NC(=O)c3cccs3)c2)cs1 | -23.3
CC(C)c1ccc(NC(=O)CN2C(=O)NC3(CCCC3)C2=O)cc1 | 5.63
Cc1ccc(NC(=O)CSc2nc3ccccc3c(=O)n2CC2CCCO2)cc1 (centres unmarked) | 0.693
O=C1c2ccccc2C(=O)N1CC(O)COCc1ccccc1 (centres unmarked) | 19.4
CCOC(=O)c1[nH]nc2c1C(=O)N(Cc1ccccc1)C2=O | 6.13
CCN(CC)S(=O)(=O)c1ccc(F)c(C(=O)NCCCN2CCOCC2)c1 | -11.7
O=C(Nc1ccccc1-c1ccccc1)c1ccccc1 | 13.2
Fc1ccc(Cn2nnnc2C(c2cccs2)N2CCN(C3CCCCC3)CC2)cc1 (centres unmarked) | -66.4
O=C(C[n+]1ccn(CCCNP2(=O)C=C(c3ccccc3)OC(c3ccccc3)=C2)c1)c1ccccc1.[Br-] | -22.8
COc1ccc(N2CCN(C(=O)CNC(=O)Cc3ccccc3)CC2)cc1 | -13.3
CCCNC(=O)C(=O)Nc1ccc2c(c1)N(S(=O)(=O)c1cccs1)CCC2 | -33.6
O=C(NCc1ccco1)c1ccc(OCC2CCCO2)cc1 (centres unmarked) | -23.2

SMILES | hERG current change (%, negative = inhibition) at 10uM [%]
CCCCN(C)C(=O)c1ccc(S(=O)(=O)N2CCOCC2)cc1 | 17.3
CN(C)C(=O)CSc1ccc(S(=O)(=O)N2CCOCC2)cn1 | 10.6
CCOc1cc2[nH]c(=O)n(CCCC(=O)NCc3ccc(OC)cc3)c(=O)c2cc1OCC | 8.71
O=C1CC(c2ccccc2)n2nc(NC(=O)C3CCCO3)nc2N1 (centres unmarked) | -10
CCOc1cccc(CN2CCCC(N3CCN(c4cccc(Cl)c4)CC3)C2)c1O (centres unmarked) | -58.7
CNC(=O)COC(=O)c1cccc(S(=O)(=O)N2CCN(c3ccc(F)cc3)CC2)c1 | -0.232
COc1ccc2[nH]c3c(c2c1)CCN[C@H]3C | -3.82
CCCN1CCN(C(=O)C2CCCN(c3ncnc4c3nc3n4CCCCC3)C2)CC1 (centres unmarked) | -1.04
O=C(O)c1nn2c(c1Br)NC(c1ccccc1)CC2C(F)(F)F (centres unmarked) | 12.2
COc1ccccc1CNC(=O)CSc1ccc(Br)cc1 | -3.01
CC(C)(C)NC(=O)[C@@H]1C[C@@H]2CCCC[C@@H]2CN1C[C@@H](O)[C@H](Cc1ccccc1)NC(=O)[C@H](CC(N)=O)NC(=O)c1ccc2ccccc2n1 | -9.59
O=C(Nc1ccccc1)NC1CCN(Cc2ccccc2)CC1 | -39.4
CCOC(=O)C1(Cc2ccccc2)CCCN(C(=O)C=C(C)C)C1 (centres unmarked) | 13.2
COc1ccc(CN2CCN(C(C)C(=O)NC(C)c3ccc(F)cc3)CC2)cc1F (centres unmarked) | -62
COCCNC(=O)CN(c1ccc(C)cc1)S(=O)(=O)c1ccccc1 | 9.01
CN(C)CCCNC(=O)c1ccc(-c2ccccc2)cc1 | -36.7
CC1CCCCN1CCNC(=O)C1CC(=O)N(c2ccc(F)c(Cl)c2)C1 (centres unmarked) | -56.9
Cc1nc2c(-c3ccccc3)c(C)nn2c(C)c1CCC(=O)N1CCOCC1 | -33.9
CN(Cc1nc(-c2cnccn2)no1)CC1(c2ccccc2)CC1(C)C (centres unmarked) | 4.2
COC(=O)c1c(C)oc(C)c(C(=O)OC)c1=O | 5.25
COc1cc(C(=O)NCCN2CCCC2)cc(OC)c1OC.Cl | 9.26
OC1(c2cccs2)CN(c2ccc(Cl)cc2)C2=[N+]1CCCS2.[Br-] (centres unmarked) | -73.6
Cn1c(SCC(N)=O)nnc1C1CCN(S(=O)(=O)c2ccccc2C(F)(F)F)CC1 | 13.3
